Test results as given in PubChem BioAssay.
Where “and” joins values, the source holds several entries; their conditions need not be identical. Equal values may be shown once. Calls of active or inactive are those of the source.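 The calls were made as follows, unless noted: active = inhibition at or above 50% relative to wild type and mutant plate controls; inactive = inhibition below 50%.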

Tests used:
[1] = inhibitors of TNFa-induced NFkB p65 translocation, primary screen, imaging, HUVEC, MLSMR starter and 10KST1 sets (AID 438;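 active = inhibition above 20% together with a positive visual image hit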;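 also: compound added about 3h40 before a 20 min TNFalpha stimulation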;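 as to inhibition: signal is the nuclear over cytoplasmic p65 intensity ratio per well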); conditions: HUVEC TNFa-induced p65 nuclear translocation; cell count: measured here: nuclei count (cytotoxicity indicator), at 2.08 µM; inhibition: at 2 µM, stronger effect = higher value, 0% TNFa-plus-vehicle, 100% no-TNFa wells
[2] = reduction of polyQ htt aggregates in cells – imaging, exon1htt(103Q)mCFP cells, high-content imaging, primary screen (AID 483;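 active = visual image review flags a hit and inhibition of aggregation exceeds 20%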;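 also: compound exposure lasted 3 days before fixation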;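 as to nuclei count: percent of the per-plate median nuclei count of sample wells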); conditions: exon1htt(103Q)mCFP cell line, aggregate imaging, at 2 µM; inhibition of aggregation: stronger effect = higher value; nuclei count: measured here: cell count, toxicity
[3] = endothelial E-selectin expression blockers – imaging, HUVEC, immunofluorescence, MLSMR starter and 10KST1 sets, primary screen (AID 487;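 active = visually confirmed hit in the image check and inhibition above 20%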;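 as to inhibition: signal is fraction of cell area covered by stained E-selectin grains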;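 as to nuclei count: 100% = median nuclei count of all wells on the same plate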); conditions: HUVEC TNFalpha-induced E-selectin immunofluorescence imaging, at 2 µM; inhibition: stronger effect = higher value; nuclei count: measured here: cell number, toxicity
[4] = Primary imaging screen for DUSP6 inhibitors that restore phospho-Erk in transfected HeLa cells, chemical complementation (AID 609;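 active = compounds giving at least 50% inhibition in the cell-based MKP-3 phosphatase rescue imaging test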;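 as to inhibition: phospho-Erk level distribution per well compared with pooled transfected vehicle control wells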); conditions: HeLa MKP-3 transfected, phospho-Erk imaging KS statistic, at 10 µM, cells stimulated with TPA for 15 min
[5] = target: Dual specificity protein phosphatase 6 (Homo sapiens) (UniProt Q16828); assay: as above; conditions: HeLa MKP-3 transfected, phospho-Erk imaging KS statistic; at 10 µM; stronger effect = higher value; cells stimulated with TPA for 15 min
[6] = target: Voltage-gated potassium channel subunit beta-2 (Rattus norvegicus) (UniProt P62483); assay: inhibitors of rat Kvbeta2 reductase activity – biochemical, NADPH fluorescence, primary screen (AID 622;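 active = fluorescence slope higher than the sample average by over 3 SD, cut at about -0.22 in these data, passing the limit was not always enough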;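 also: slope of raw intensity against log time taken from 70 to 1610 s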); conditions: recombinant KvBeta, 4-cyanobenzaldehyde reduction, at 10 µM, stronger effect = higher value
[7] = target: Voltage-gated potassium channel subunit beta-2 (Rattus norvegicus) (UniProt P62483); assay: enhancers of rat Kvbeta2 NADPH turnover – biochemical, NADPH fluorescence, primary screen (AID 623;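 active = NADPH fluorescence slope more negative than the mean of all samples by about 3 SD, 99.7% confidence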;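 also: fluorescence intensity change per second fitted from 20 to 320 s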); conditions: Recombinant KvBeta, NADPH fluorescence decrease slope, 10 min; at 10 µM; stronger effect = lower value
[8] = target: Muscarinic acetylcholine receptor M4 (Homo sapiens) (UniProt P08173); assay: M4-linked GIRK flux change, two-sided – cell-based, HEK293 M4/GIRK, thallium flux, BTC-AM, M4 allosteric agonist project, primary screen (AID 625;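 active = fluorescence slope after compound addition differing from the mean of all tested samples at 99.7% confidence, mostly higher but some lower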;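 also: thallium influx through GIRK channels coupled to M4 in HEK293 cells with BTC-AM dye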); conditions: at 10 µM, actives lie on both sides
[9] = inhibitors of larval lipid processing in zebrafish, primary screen, whole organism, PED6 fluorescence, gall bladder and intestine (AID 686;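 active = a full or partial loss of lipid-probe fluorescence in the fish gall bladder, intestine or both, judged by eye; inactive = no fluorescence loss, or compound toxic to the fish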;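 also: larvae 5 to 7 days old with five fish per well; signal comes from phospholipase A2 cleavage of quenched PED6 carried via bile; overnight exposure to compound and PED6 before scoring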); conditions: Zebrafish larvae PED6 lipid processing, fluorescence scoring; screened at 20 µM (by protocol)
[10] = loss of swimming-algae plug formation – whole organism, Chlamydomonas reinhardtii, WT vs cilia-less mutant, absorbance, 96-well, primary screen (AID 463189); conditions: Chlamydomonas reinhardtii gravitaxis, OD600 absorbance, 2 days; at 10 µM; stronger effect = higher value;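 also: 0% = wild type cc124 cells in DMSO and 100% = ciliumless bld1 mutant cells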
[11] = blockers of RIG-like receptor reporter activation – cell-based, Sendai virus stimulus, luciferase, 10K MLSCN set, TLR/RLR signaling modifier project, primary screen (AID 602276;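 active = inhibition at or above 50% at 10 µM; inactive = inhibition below 50%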;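 also: firefly luciferase from ISG56 promoter only with Renilla not read in this screen; 0% = Sendai virus plus DMSO and 100% = medium plus DMSO without virus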); conditions: HEK293 RL24 IRF3 luciferase reporter, at 10 µM, stronger effect = higher value
[12] = TLR3 IRF3 reporter activation blockers – cell-based, poly I:C stimulus, luciferase, 10K MLSCN set, primary screen (AID 602277;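 active = inhibition of the reporter signal at or above 50%; inactive = inhibition below 50%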); conditions: HEK293-TLR3 RL24 IRF3 luciferase reporter, at 10 µM, stronger effect = higher value
[13] = target: Alpha-2C adrenergic receptor (Homo sapiens) (UniProt P18825); assay: compounds altering alpha2C-coupled GIRK flux – cell-based, HEK293 alpha2C/GIRK1/2, thallium flux, primary screen (AID 624;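 active = fluorescence slope after compound addition differing from the mean of all screened samples at 99.7% confidence, in either direction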;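 also: slope of fluorescence ratio to pre-addition baseline per second over 15 to 24 s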); conditions: thallium flux BTC fluorescence, at 10 µM, actives lie on both sides
[14] = measured here: cell density z-score
[15] = measured here: nuclear c-Myc green intensity z-score
[16] = measured here: nuclear pErk red intensity z-score, stronger effect = higher value

Alpha-2C adrenergic receptor (Homo sapiens), sequence (P18825 whole entry, looked up): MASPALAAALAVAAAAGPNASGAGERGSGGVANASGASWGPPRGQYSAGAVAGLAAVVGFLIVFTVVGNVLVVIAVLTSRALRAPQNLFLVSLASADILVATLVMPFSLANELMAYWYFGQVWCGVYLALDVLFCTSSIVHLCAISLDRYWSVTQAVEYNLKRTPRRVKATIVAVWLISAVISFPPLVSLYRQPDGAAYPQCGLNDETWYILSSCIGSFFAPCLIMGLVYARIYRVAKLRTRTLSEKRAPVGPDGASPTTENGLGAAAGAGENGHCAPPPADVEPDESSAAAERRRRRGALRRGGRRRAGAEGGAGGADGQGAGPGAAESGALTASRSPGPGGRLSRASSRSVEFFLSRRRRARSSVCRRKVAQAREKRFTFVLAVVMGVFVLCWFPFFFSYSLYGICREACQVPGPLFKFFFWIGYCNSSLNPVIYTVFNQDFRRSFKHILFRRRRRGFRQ
Voltage-gated potassium channel subunit beta-2 (Rattus norvegicus), sequence (P62483 whole entry, looked up): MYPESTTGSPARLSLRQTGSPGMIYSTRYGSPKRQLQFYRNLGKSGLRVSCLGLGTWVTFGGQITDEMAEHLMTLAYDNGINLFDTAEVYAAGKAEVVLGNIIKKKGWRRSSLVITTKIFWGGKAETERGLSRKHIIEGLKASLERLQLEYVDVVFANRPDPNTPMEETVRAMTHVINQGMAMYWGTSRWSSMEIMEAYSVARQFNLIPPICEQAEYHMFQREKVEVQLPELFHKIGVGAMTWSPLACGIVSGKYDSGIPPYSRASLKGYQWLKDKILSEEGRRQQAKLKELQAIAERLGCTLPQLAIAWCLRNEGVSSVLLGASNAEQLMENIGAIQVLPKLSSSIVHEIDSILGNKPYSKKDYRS
Muscarinic acetylcholine receptor M4 (Homo sapiens), sequence (P08173 whole entry, looked up): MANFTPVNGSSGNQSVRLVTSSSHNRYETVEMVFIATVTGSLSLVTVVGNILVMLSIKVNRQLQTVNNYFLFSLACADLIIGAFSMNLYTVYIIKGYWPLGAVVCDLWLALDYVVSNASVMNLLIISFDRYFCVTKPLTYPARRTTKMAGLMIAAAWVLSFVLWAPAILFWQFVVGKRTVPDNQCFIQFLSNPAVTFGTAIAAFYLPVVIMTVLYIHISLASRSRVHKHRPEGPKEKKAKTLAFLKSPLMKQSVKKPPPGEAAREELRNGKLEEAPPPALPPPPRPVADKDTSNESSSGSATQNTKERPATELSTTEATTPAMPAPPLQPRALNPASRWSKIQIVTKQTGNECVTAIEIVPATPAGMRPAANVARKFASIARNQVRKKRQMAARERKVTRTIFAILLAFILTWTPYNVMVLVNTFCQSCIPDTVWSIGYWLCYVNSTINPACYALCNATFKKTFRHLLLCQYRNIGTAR
Dual specificity protein phosphatase 6 (Homo sapiens), sequence (Q16828 whole entry, looked up): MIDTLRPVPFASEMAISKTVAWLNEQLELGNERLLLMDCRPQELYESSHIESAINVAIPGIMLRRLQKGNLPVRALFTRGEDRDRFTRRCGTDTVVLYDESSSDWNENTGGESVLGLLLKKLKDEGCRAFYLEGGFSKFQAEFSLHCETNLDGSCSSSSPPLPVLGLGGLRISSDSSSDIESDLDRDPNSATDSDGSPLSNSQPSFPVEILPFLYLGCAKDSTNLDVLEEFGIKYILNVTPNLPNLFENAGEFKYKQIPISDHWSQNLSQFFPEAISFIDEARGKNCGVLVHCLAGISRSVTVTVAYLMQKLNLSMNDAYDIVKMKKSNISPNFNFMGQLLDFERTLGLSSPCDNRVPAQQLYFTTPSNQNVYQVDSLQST

Compound	cell count [1]	inhibition [1]	inhibition of aggregation [2]	nuclei count [2] [%]	inhibition [3]	nuclei count [3] [%]	z-score [4, 14]	z-score [4, 15]	z-score [4, 16]	inhibition [5]	fluorescence slope [6]	NADPH fluorescence slope [7]	fluorescence slope [8]	outcome [9]	inhibition [10]	inhibition [11]	inhibition [12]	slope [13]
CC(CCc1ccccc1)NCC(O)c1ccc(O)c(C(N)=O)c1 (stereo not given)	612	-8.1% (inactive)	-15.6% (inactive)	103	-7.9% (inactive)	107	0.375	-0.198	-0.807	13.3% (inactive)	-0.442 (inactive)	2.9e-05 (inactive)	0.00425 (inactive)	inactive	10.1% (inactive) and -0.75% (inactive)	-17.5% (inactive)	5.32% (inactive)	
O=C(OCCCN1CCCC1)C1(c2ccccc2)CCCC1	621	2.6% (inactive)	-0.8% (inactive)	80.3	39.9% (inactive)	126	-0.268	-0.108	-0.136	1.04% (inactive)	-0.456 (inactive)	-5.5e-05 (inactive)	0.00493 (inactive)	inactive	91.8% (active)	-13.4% (inactive)	-17.4% (inactive)	
N#C/C(C(=O)N1CCOCC1)=C1/SC(Cc2ccccc2)C(=O)N1c1ccccc1 (stereo not given)	520	-7.6% (inactive)	18.9% (inactive)	105	3.5% (inactive)	112	-1.65	1.02	0.783	-2.09% (inactive)	-0.431 (inactive)	-3.8e-05 (inactive)	0.00475 (inactive)	inactive	-6.43% (inactive)	15.2% (inactive)	24.9% (inactive)	
Cc1c(O)c(CN2CCCC(C)C2)cc2c3c(c(=O)oc12)CCC3 (stereo not given)	695	-6.3% (inactive)	-0.7% (inactive)	102	30.2% (inactive)	136	-0.479	2	1.18	-8.95% (inactive)	-0.0135 (inactive)	8.2e-07 (inactive)	0.00443 (inactive)	inactive	0.622% (inactive)	13.6% (inactive)	16% (inactive)	
CCOC(=O)CC(C#N)c1cn(C)c2ccccc12 (stereo not given)	657	-0.6% (inactive)	2.2% (inactive)	104	8.5% (inactive)	135	-1.04	0.465	0.369	-7.28% (inactive)	-0.46 (inactive)	-3.8e-05 (inactive)	0.00661 (inactive)	inactive	13.1% (inactive)	21.5% (inactive)	28.2% (inactive)	
O=C(O)CCNC(=O)c1ccccc1	571	-4.9% (inactive)			-50.2% (inactive)	97.2	-0.0639	-0.161	-1.08	17.3% (inactive)	-0.479 (inactive)	2.2e-06 (inactive)		inactive	27.8% (inactive)	-13.3% (inactive)	-8.8% (inactive)	0.00491 (inactive)
COc1cccc2c1C(=O)c1c(O)c3c(c(O)c1C2=O)C[C@@](O)(C(=O)CO)C[C@@H]3O[C@H]1C[C@H](N)[C@H](O)[C@H](C)O1	564	-15.3% (inactive)	23.4% (inactive)	2.5			0.975	6.47	3.82	96.1% (active)	-0.456 (inactive)	2.3e-06 (inactive)		inactive	1.03% (inactive)	-38.5% (inactive)	101% (active)	0.00828 (inactive)
COc1cc2nc(N3CCN(C(=O)c4ccco4)CC3)nc(N)c2cc1OC	679	3% (inactive)			-130% (inactive)	128	1.25	-0.94	-1.9	9.37% (inactive)	-0.4 (inactive)	-1.8e-05 (inactive)		inactive	-2.52% (inactive)	-4.12% (inactive)	19.3% (inactive)	0.00375 (inactive)
COc1ccc2c(C)nc(Nc3nc(C)cc(C)n3)nc2c1	644	-5.8% (inactive)	-15.4% (inactive)	116			-1.03	0.468	-0.248	-5.95% (inactive)	-0.534 (inactive)	-1e-05 (inactive)		inactive	-4.58% (inactive)	14% (inactive)	20% (inactive)	0.00447 (inactive)
CC(=O)O[C@H]1C(=O)[C@]2(C)[C@H]([C@H](OC(=O)c3ccccc3)[C@]3(O)C[C@H](OC(=O)[C@H](O)[C@@H](NC(=O)c4ccccc4)c4ccccc4)C(C)=C1C3(C)C)[C@]1(OC(C)=O)CO[C@@H]1C[C@@H]2O	508	-11.8% (inactive)			-188% (inactive)	105	0.529	0.25	0.563	-2.46% (inactive)	-0.449 (inactive)	-1.6e-05 (inactive)		inactive	0.148% (inactive)	17.7% (inactive)	44.3% (inactive)	0.00483 (inactive)
CCOC(=O)c1ccc2nc(NC(NC(C)=O)(C(=O)OC)C(F)(F)F)sc2c1 (stereo not given)	520	-8.2% (inactive)	-4% (inactive)	93.1	-23.9% (inactive)	130	1.37	-0.549	-0.534	9.42% (inactive)	-0.458 (inactive)	-9.4e-05 (inactive)	0.00434 (inactive)	inactive	-10.3% (inactive)	133% (active)	99% (active)	
CC[N+](C)(C)Cc1ccccc1Br	649	-4.5% (inactive)			-101% (inactive)	123	-1.09	-0.375	0.336	11.3% (inactive)	-0.502 (inactive)	1.7e-05 (inactive)		inactive	3.29% (inactive) and 10.5% (inactive)	19.3% (inactive)	30.2% (inactive)	0.00416 (inactive)
CCCC(=O)Nc1ccc(OCC(O)CNC(C)C)c(C(C)=O)c1 (stereo not given)	693	-4.7% (inactive)			-70.6% (inactive)	120	-1.73	-0.994	0.31	11.3% (inactive)	-0.492 (inactive)	3e-05 (inactive)		inactive	-6.41% (inactive)	8.12% (inactive)	27.1% (inactive)	0.00505 (inactive)
COc1ccc2c(c1)[nH]c1c(=O)n(CCN(C)C)cnc12	660	-3.5% (inactive)	-8.1% (inactive)	102	23.1% (inactive)	135	-1.37	2.24	-0.536	9.61% (inactive)	-0.449 (inactive)	-3.5e-05 (inactive)	0.00667 (inactive)	inactive	2.29% (inactive)	17% (inactive)	24.4% (inactive)	
CC(C)NCC(O)COc1cccc2[nH]ccc12 (stereo not given)	631	-11.5% (inactive)			-58% (inactive)	126	0.107	-0.142	0.346	3.45% (inactive)	-0.46 (inactive)	-4.4e-05 (inactive)		inactive	-3.19% (inactive) and 0.043% (inactive)	-0.334% (inactive)	29.8% (inactive)	0.00514 (inactive)
CC[C@H]1OC(=O)C[C@@H](O)[C@H](C)[C@@H](O[C@@H]2O[C@H](C)C[C@H](N(C)C)[C@H]2O)[C@@H](CC=O)C[C@@H](C)C(=O)C=C[C@]2(C)O[C@H]2[C@@H]1C	610	-3.7% (inactive)			-120% (inactive)	116	0.794	-0.225	-0.416	7.39% (inactive)	-0.498 (inactive)	-2.6e-05 (inactive)		inactive	59.9% (active)	6.6% (inactive)	61.9% (active)	0.00472 (inactive)
O=S(=O)(c1cccc2cnccc12)N1CCCNCC1	401	4.2% (inactive)			-37.4% (inactive)	120	-0.577	0.628	-2.35	21.2% (inactive)	-0.463 (inactive)	-6.3e-05 (inactive)			0.327% (inactive)	18.3% (inactive)	29.9% (inactive)	0.00448 (inactive)
Nc1ccc(S(=O)(=O)Nc2ncccn2)cc1	603	-1.5% (inactive)	-4.1% (inactive)	87.5	-68.8% (inactive)	130	1.12	-1.89	1.02	5.79% (inactive)	-0.5 (inactive)	-6.3e-05 (inactive)		inactive	-12.2% (inactive)	15.1% (inactive)		0.00507 (inactive)
O=C(O)c1cc(=O)c2c(OCC(O)COc3cccc4oc(C(=O)O)cc(=O)c34)cccc2o1	472	-2.9% (inactive)			-78.3% (inactive)	106	-1.42	1.02	-0.69	5.42% (inactive)	-0.505 (inactive)	-6.1e-05 (inactive)		inactive	-9.3% (inactive)	13.2% (inactive)	13.9% (inactive)	0.0051 (inactive)
CC1(C)SC2[C@H](NC(=O)C(NC(=O)N3CCNC3=O)c3ccccc3)C(=O)N2C1C(=O)O (stereo not given in full)	705	-9.5% (inactive)			-58.5% (inactive)	117	0.0464	-0.196	-0.885	15.3% (inactive)	-0.461 (inactive)	-5.2e-05 (inactive)		inactive	6.16% (inactive)	3.1% (inactive)	37.2% (inactive)	0.00535 (inactive)
Fc1cc(F)c(F)c(SCCc2ccncc2)c1F	541	-0.9% (inactive)	-11.2% (inactive)	104			0.361	0.923	0.0696	-7.28% (inactive)	-0.422 (inactive)	-1.5e-05 (inactive)		inactive	97.5% (active)	7% (inactive)	-1.64% (inactive)	0.0056 (inactive)
Cn1c(Cl)cnc1C1CC(=O)c2cc(Cl)ccc2O1 (stereo not given)	637	-11.8% (inactive)		0.8	-161% (inactive)	112	-0.672	-0.603	-2.4	15.9% (inactive)	-0.562 (inactive)	-8.8e-06 (inactive)		inactive	-12.2% (inactive)	16.5% (inactive)	35% (inactive)	0.00554 (inactive)
